This is part of a sample that, as a whole, favours compounds with a hit. Of some 83,000 tested, about 20% had one in any assay.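 96-well plates, one dose, 48 hours. Percent growth reported; active if below 10.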 A number with no mark means an inactive call. Calls of active or inactive are those of the source.
Tested on: SN12C renal
Assay: NCI-60 one-dose screen, 48 h (100 = growth as untreated, 0 = no growth, -100 = all killed)
Conditions: 10 µM unless noted

| Compound | growth |
| --- | --- |
| CN1CCN(c2ccc(/C=N/Nc3nc4ccccc4c(=O)n3-c3ccccc3)cc2)CC1 | 103% |
| COc1cc(-c2nc3sccn3c2-c2ccnc(S(C)(=O)=O)n2)ccc1F | 88.7% |
| Cc1ccc2c(c1)Oc1nc(N)c(C#N)c(N)c1C2Sc1ccc(F)cc1 (centres undefined) | -98.4% (active) |
| CCCn1cnc2c(c1=N)C(c1ccc(F)cc1)c1sc3c(C)cccc3c1O2 (centres undefined) | 61.9% |
| COc1ccc(Cn2cc3c(c2-c2cc(OC)c(OC)c(OC)c2)CCc2c(CN4CCCC4)noc2-3)cc1 | 36.6% |
| CC1=N[C@@H]2CN(C(=O)OC(C)(C)C)C[C@@H]2n2c1cc1ccccc1c2=O | 97.1% |
| COc1cc(OC)cc(C(=O)Nc2cccc(C#Cc3cccc4[nH]nc(N)c34)c2)c1 | 30.4% |
| COc1ccccc1-n1cc(C#N)c(N)c1C(=O)c1ccc(Br)cc1 | 82.7% |
| CS(=O)(=O)Nc1cc(-c2ccc3ncc(C#N)c(NCc4cccc(F)c4)c3c2)cnc1Cl | 15.4% |
| CC[C@H](CO)Nc1ccc2ncc(C#Cc3cncc(C(=O)Nc4ccc(CN5CCN(C)CC5)c(C(F)(F)F)c4)c3)n2n1 | -65.1% (active) |
| COc1cc(-c2nc(SCCC(C)C)nc(NNC(=O)c3ccncc3)c2C#N)cc(OC)c1OC | 60.4% |
| CCCCCc1ccc(S(=O)(=O)Nc2cc(-c3csc(NC(=O)CN4CCN(CCO)CC4)n3)ccc2OC)cc1 | 74.7% |
| CCCn1cnc2c(c1=N)C(c1ccc(OC)cc1)c1sc3c(CC)cccc3c1O2 (centres undefined) | 29.5% |
| C#Cc1ccc(C(=O)NCc2ccc(/C=C/C(=O)c3nccn3C)cc2)cc1 | 14.8% |

Source: PubChem BioAssay (NCI)
